TRHR enhancer: TRH receptor (human) allosteric enhancement; AID 493056; 360,000 tested, 0.66% active; P34981; enhancement, % at 2 µM; TRHR cells, fluo-8 calcium fluorescence, EC20 TRH enhancement; in the data active = enhancement above about 30%
Target sequence (P34981 whole entry, looked up): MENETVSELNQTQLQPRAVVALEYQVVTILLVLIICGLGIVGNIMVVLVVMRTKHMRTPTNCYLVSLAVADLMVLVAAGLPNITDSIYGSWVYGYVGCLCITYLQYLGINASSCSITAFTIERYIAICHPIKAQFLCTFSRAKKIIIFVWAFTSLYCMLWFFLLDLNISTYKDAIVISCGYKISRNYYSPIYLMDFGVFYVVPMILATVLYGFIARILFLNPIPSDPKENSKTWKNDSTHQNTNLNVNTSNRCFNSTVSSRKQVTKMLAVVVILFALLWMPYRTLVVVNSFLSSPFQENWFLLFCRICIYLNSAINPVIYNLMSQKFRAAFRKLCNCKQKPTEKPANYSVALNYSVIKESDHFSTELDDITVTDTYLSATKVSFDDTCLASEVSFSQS
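Enhancer read-out: after compound pinning and an initial kinetic agonist-mode read, an EC20 of TRH (10 nM final) was injected and fluo-8 calcium signal (Ex 480/Em 530) followed at 1 s/cycle for 100 cycles in TRHR-expressing cells.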
D1 PAM: potentiators of human D1 dopamine receptor | P21728 | HEK293 TREx D1 cells, calcium flux, dopamine EC20 potentiation | potentiation, % at 10 µM | 360,000 tested, 0.036% active; in the data active = potentiation above about 30%
D1 agonist: human D1 receptor agonism. 360,000 tested, 1% active. HEK293 T-REx D1 cells, calcium flux, agonist mode. P21728. activation, % at 2 µM
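Agonism was scored from calcium flux recorded over 180 s (1 read/s) after pintool compound addition, following a 10-cycle baseline. Cells were inducible force-coupled HEK293 TREx D1, plated overnight at 30 C and loaded with no-wash calcium dye.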
D1 antag: human D1 dopamine receptor antagonism; P21728; HEK293 TREx D1 cells, calcium flux, dopamine EC80; stronger effect = lower value; activity change, negative = inhibition, % at 10 µM; 360,000 tested, 3.2% active; in the data active = activity change below about -30%
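Antagonism measured as reduced calcium response to an EC80 dopamine addition following 180 s compound pre-read; cells were inducible HEK293 Trex D1 plated overnight at 30 C, read kinetically at 1 cycle/sec.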
TRHR ag: TRH receptor (human) agonism; P34981; TRHR cells, calcium flux fluo-8, FDSS agonist mode; activation, % at 2 µM; 360,000 tested, 0.18% active
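TRHR-expressing cells loaded with fluo-8 calcium dye; 23 nL library compound pin-transferred, kinetic FDSS fluorescence (Ex 480/Em 530) recorded about 180 s for agonist-induced calcium release, before a 10 nM TRH EC20 addition for potentiator mode.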
Large screens that a line does not name were inactive; ! = a repeat was not active. Shown are actives, neighbours in structure and some others; about 4.6% of the full set was active somewhere. Rule as the data show it, unless noted: active = activation above about 30%; inactive = the rest.

CC(C)c1ccc(C(=O)NNC(=O)C2C3CCC(C3)C2C(=O)O)cc1 (stereo not given)	D1 antag -75
Cc1nn(C(=O)c2c(F)cccc2F)c(C)c1S(=O)(=O)N1CCCCCC1	D1 antag -63
O=C(Nc1cc(=O)[nH]c2ncnn12)c1ccccc1	none
COc1ccc(NC(=O)C/C(C)=N/NC(=O)c2cnccn2)c(OC)c1	none
O=[N+]([O-])c1ccc(N/N=C/c2sc(N3CCOCC3)nc2-c2ccccc2)c(S(=O)(=O)Nc2ccc(Cl)cc2)c1	D1 agonist 62, D1 antag -35
COc1ccccc1OCCNC(=O)Cc1ccc(Cl)c(Cl)c1	D1 antag -34
Cc1ccc(S(=O)(=O)c2c(Nc3cc(C)ccc3C)sc(C(=O)c3ccc4c(c3)OCO4)c2N)cc1	D1 agonist 84
CC(=O)Nc1nonc1-c1nnc(SCC(=O)Nc2cc(C)cc(C)c2)n1-c1ccccc1	none
c1ccc(-c2nc(N3CCOCC3)c3ccccc3n2)nc1	D1 antag -34
Cc1nc(-c2ccccn2)nc(N2CCOCC2)c1Cl	D1 antag -43
Cc1cccc(C(=O)Nc2ccc(N3CC=C(c4ccccc4C)CC3)c(C(=O)O)c2)c1	none
Cc1ccc(C(=O)C(C)OC(=O)CNC(=O)c2ccc(Br)o2)cc1 (stereo not given)	none
O=c1[nH]c(SCc2nc3c(cnn3-c3ccccc3)c(=O)[nH]2)nc2ccccc12	none
Cc1cccc(-n2ncc3c(NCCc4ccc(S(N)(=O)=O)cc4)ncnc32)c1	D1 antag -48
Cc1cc(C)nc(NC(=O)/C=C/c2ccccc2Cl)c1	D1 antag -70
CSc1nc(N)nc(SCC(=O)Nc2cccc(F)c2)c1C#N	D1 antag -44.5
Cc1ccc(NC(=O)CSc2ccc(C(N)=O)cc2[N+](=O)[O-])cc1C	none (no result: D1 antag)
CC12CCC(=O)N1c1c(sc3nc(N4CCOCC4)c4c(c13)CCCC4)C(=O)N2 (stereo not given)	none
COc1ccc(C2c3c(-c4ccccc4)n[nH]c3C(=O)N2c2ccc(C(=O)O)cc2)c(OC)c1 (stereo not given)	D1 antag -34.6
CCOC(=O)c1c(CSC(=N)N)n(-c2ccc(C)cc2)c2cc(Br)c(OC(C)=O)cc12	D1 agonist 39.4
CCOc1cccc(-c2c(C(=O)N/N=C/c3ccncc3)nnn2-c2nonc2N)c1	none
COC(=O)c1nc(Cl)c(Cl)c(N)c1Cl	D1 antag -31
CCCCN(CC)CCNC(=O)C1CCCN(c2ncnc3onc(C)c23)C1 (stereo not given)	D1 antag -30.2
Cc1cccnc1NC(=O)Nc1cccc(Cl)c1	TRHR enhancer 32
CC(OC(=O)C1CSC2(c3ccc(F)cc3)CCC(=O)N12)C(=O)NC(N)=O (stereo not given)	none
O=C(c1ccc(NS(=O)(=O)c2cccc(C(F)(F)F)c2)cc1)N1CCCC1	none
CCN(CC(=O)Nc1c(F)cccc1F)C(=O)c1ccc2c(c1)S(=O)(=O)N=C1CCCCCN12	none
O=[N+]([O-])c1ccc(N2CCN(c3ccccc3O)CC2)c(Cl)c1	D1 antag -35.6
CC(=O)Nc1ccc(NC(=O)CN(C)S(=O)(=O)c2ccc3nc(C)sc3c2)cc1	none
CCN(CCO)Cc1csc2ccc(Cl)cc12	none
Cc1cc(-c2ccc(Cl)cc2Cl)c(C#N)c(=O)[nH]1	D1 agonist 31
O=C(CCCCCl)Nc1c2c(nc3ccccc13)CCC2	none
COCCNC(=S)N(CCc1c(C)[nH]c2ccc(F)cc12)Cc1cccs1	D1 antag -38
O=C(c1cccc(Cl)c1)n1nc(-c2ccco2)nc1NCc1cccs1	none
CCc1cccc(NC(=O)CCNC(=O)Cn2ccc3ccccc3c2=O)c1	none
O=c1c2cccnc2[nH]c(=S)n1CCCN1CCN(c2ccccc2F)CC1	none
COc1cccc(NC(=O)c2oc3ccccc3c2NC(=O)c2cc3ccccc3o2)c1	none
COc1ccc([C@H]2CC(=O)C=C(c3ccc(O)cc3)C2)cc1OC	D1 antag -86
CCOC(=O)c1c(C)[nH]c(C)c1S(=O)(=O)NCC(=O)Nc1ccc(CC)cc1	D1 antag -35
COc1ccc(C)cc1Nc1n[n+](-c2ccccc2)c(-c2c(Cl)cccc2Cl)s1	D1 agonist 32
O=C(CSc1cnc2ccccc2n1)c1ccc(F)cc1	none

Source: PubChem BioAssay
